From PubChem BioAssay
Shown are actives, neighbours in structure and some others; about 1.4% of the full set was active somewhere.
hERG WT inh: KCNH2 (human, wildtype) channel inhibition | activity change, % at 1.84 µM | hit rate 0.37% among 340,000 | AID 720551 | U2OS, BacMam KCNH2, thallium flux FluxOr; stronger effect = lower value | Q12809;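 active = maximum activity change below -70%; inconclusive = maximum activity change between -70% and -50%; inactive = maximum activity change above -50%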
Target sequence (Q12809 whole entry, looked up): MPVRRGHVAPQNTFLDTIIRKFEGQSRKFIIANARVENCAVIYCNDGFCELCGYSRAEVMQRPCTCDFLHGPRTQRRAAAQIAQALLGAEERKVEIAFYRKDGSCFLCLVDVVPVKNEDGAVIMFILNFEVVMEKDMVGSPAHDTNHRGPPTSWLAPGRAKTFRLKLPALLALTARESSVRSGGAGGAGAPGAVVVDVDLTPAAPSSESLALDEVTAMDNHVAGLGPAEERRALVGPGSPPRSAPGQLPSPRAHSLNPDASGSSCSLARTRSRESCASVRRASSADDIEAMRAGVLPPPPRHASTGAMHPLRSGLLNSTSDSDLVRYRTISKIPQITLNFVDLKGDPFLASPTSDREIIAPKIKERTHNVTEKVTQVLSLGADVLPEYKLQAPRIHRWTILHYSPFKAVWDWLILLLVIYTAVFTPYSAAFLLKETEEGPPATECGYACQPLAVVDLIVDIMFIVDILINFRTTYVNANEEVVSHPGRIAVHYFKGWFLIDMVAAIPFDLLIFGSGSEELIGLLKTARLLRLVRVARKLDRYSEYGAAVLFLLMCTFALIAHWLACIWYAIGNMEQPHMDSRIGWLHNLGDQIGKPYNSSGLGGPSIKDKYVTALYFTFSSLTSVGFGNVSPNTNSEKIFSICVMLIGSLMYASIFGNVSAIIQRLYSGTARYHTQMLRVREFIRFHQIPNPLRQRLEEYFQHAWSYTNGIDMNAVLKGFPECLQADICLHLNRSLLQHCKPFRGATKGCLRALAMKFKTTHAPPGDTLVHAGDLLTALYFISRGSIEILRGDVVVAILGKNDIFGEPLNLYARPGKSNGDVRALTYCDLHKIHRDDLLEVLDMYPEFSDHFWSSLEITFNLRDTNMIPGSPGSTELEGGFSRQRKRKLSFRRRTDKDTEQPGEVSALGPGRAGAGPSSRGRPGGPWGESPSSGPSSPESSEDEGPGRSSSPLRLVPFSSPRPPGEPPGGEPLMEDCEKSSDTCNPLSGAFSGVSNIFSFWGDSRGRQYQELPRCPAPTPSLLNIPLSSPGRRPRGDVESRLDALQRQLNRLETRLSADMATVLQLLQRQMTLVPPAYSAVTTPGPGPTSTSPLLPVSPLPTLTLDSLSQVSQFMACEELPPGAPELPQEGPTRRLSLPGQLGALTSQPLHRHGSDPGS
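U2OS cells were transduced with wild-type KCNH2 virus (2.03 x 10^8 / mL) for 4 h at room temperature, then cultured overnight at 37 C. Thallium flux was read with FluxOr dye. Rate constants were normalized to DMSO controls.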
EPAC1 antag: blocks human EPAC1 exchange factor. AID 720709. hit rate 0.14% among 360,000. EPAC1 GEF assay, Rap1b-BODIPY-GDP exchange fluorescence. O95398. Potency, µM (series often up to 115 µM), usual class: inhibitors; note: nearly all actives have a fitted effect of over 50% in size
EPAC2 agonist: activates human EPAC2 exchange factor; EPAC2 activation, biochemical qHTS; response scale: 100% = 6.5 mM cAMP response; Potency, µM (series often up to 154 µM), most hits filed as activators; hit rate 0.079% among 360,000; AID 720711; note: nearly all actives have a fitted effect of over 50% in size
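Each well held 100 nM EPAC2, 250 nM RAP1B-BODIPY-GDP and 50 uM GDP. Fluorescence, read at 5-min intervals to 30 min, was referenced to a 6.5 mM cAMP positive control.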
EPAC1 ag: EPAC1 (human) agonism; EPAC1 agonist qHTS, biochemical assay; response scale: 100% = response to 6.5 mM cAMP; Potency, µM (highest dose often 154 µM), most hits filed as activators; hit rate 0.073% among 360,000; O95398; note: nearly all actives have a fitted effect of over 60% in size
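Normalized to 6.5 mM cAMP, activity reflects EPAC1-catalysed release of BODIPY-GDP from Rap1B, followed kinetically over 30 min at 480 nm excitation, 540 nm emission. Reaction contained 100 nM EPAC1, 250 nM Rap1B-BODIPY-GDP, 50 uM GDP.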
EPAC2 antag: EPAC2 (human) antagonism; Q8WZA2; EPAC2 GEF exchange of Rap1B-BODIPY-GDP, fluorescence; Potency, µM (highest dose often 114 µM), hits mostly inhibitors; hit rate 0.18% among 360,000; AID 720708; note: nearly all actives have a fitted effect of over 45% in size
KCNH2 3.1 inh: blocks the human KCNH2 3.1 channel isoform. hit rate 0.95% among 340,000. U2OS KCNH2 3.1, thallium flux FluxOr; stronger effect = lower value. activity change, % (tested at about 1.8 µM);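 active = maximum activity change below -70%; inconclusive = maximum activity change from -70% to -50%; inactive = maximum activity change above -50%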;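 note: thallium influx rate constant from kinetic fluorescence after stimulation buffer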
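Normalized rate constant (relative to positive and negative DMSO controls) derived from a 2 min kinetic fluorescence read after stimulation; U2OS cells expressing the 3.1 isoform via virus at 1.77 x 10^8 /mL.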
Of the large screens only hits and unclear results are named; the others gave an inactive call. Unless noted, calls come from the whole dose curve; as a rule, active = well fitted curve in the direction sought with a large enough effect; inconclusive = small, poorly fitted or top-dose-only effect, or another doubt; inactive = no such curve, though single readings can be large; an effect the other way counts as inactive or inconclusive.

Cc1cc2nc(-c3ccc(F)cc3)c(Cc3cccc(Cl)c3)n2c(C)c1Br	none (no result: hERG WT inh, KCNH2 3.1 inh)
Cc1ccc(S(=O)(=O)N2C[C@H]3C(=O)C[C@@H](c4ccccc4)N(S(=O)(=O)c4ccc(C)cc4)[C@H]3C[C@H]2c2ccc(Cl)cc2)cc1	none
COCCOC(=O)N1CCCCC1c1cc(C(=O)Nc2cccc3c2CCCC3)no1 (stereo not given)	none (no result: hERG WT inh, KCNH2 3.1 inh)
COc1ccc(-c2nc(CS(=O)(=O)CC(=O)NC3CCCCCC3)c(C)o2)cc1	hERG WT inh -102
O=C(NCC1CCCO1)C(=O)N/N=C/c1cc(Cl)ccc1O (stereo not given)	none
COc1cccc(-c2oc3c(c2-c2ccc(OC)nc2)C(O)CCC3)c1 (stereo not given)	none (no result: hERG WT inh, KCNH2 3.1 inh)
Cc1ccc(C(=O)N2CCC(C(=O)Nc3cccc([N+](=O)[O-])c3)CC2)cc1	none
COC(=O)C(C(=O)OC)c1cc2c(cc1CNS(=O)(=O)c1ccc(C)cc1)OCO2	none (no result: hERG WT inh, KCNH2 3.1 inh)
CCOc1ccccc1CN1CCNC(=O)C1CC(=O)NCCC1=CCCCC1 (stereo not given)	KCNH2 3.1 inh -109
CCc1nc2c(OCc3cccc(Cl)c3)cccn2c1N(C)C(C)=O	EPAC2 agonist 20µM (no result: hERG WT inh, KCNH2 3.1 inh)
CCCCNc1nccnc1-c1cccc(C=O)c1	none (no result: hERG WT inh, KCNH2 3.1 inh)
Cc1cc2c(cc3c(=O)n(CC(=O)NCCCN4CC(C)CC(C)C4)ncn32)s1 (stereo not given)	none
CC(=O)c1ccc(NC(=O)C(C)N2CCN(C/C=C/c3ccccc3)CC2)cc1 (stereo not given)	KCNH2 3.1 inh inconclusive
CCN(CC)c1ccc2cc(C(=O)c3cccs3)c(=O)oc2c1	EPAC2 agonist 79.4µM, EPAC1 ag 56.2µM (no result: hERG WT inh, KCNH2 3.1 inh)
O=C(Nc1ccc2nc(-c3ccccc3)[nH]c2c1)c1cccs1	none
CCc1noc(C)c1C(=O)NCCN1C(=O)S/C(=C\c2ccccc2F)C1=O	KCNH2 3.1 inh -77
O=c1c(Cc2c(F)cccc2Cl)c(O)ccn1CC1CCCO1 (stereo not given)	none
Cc1ccc(C(=O)N/C(=C\c2ccc(-c3ccc(Br)cc3)o2)C(=O)NCCCN(C)C)cc1	hERG WT inh -80
Cc1cc(C)c2c(CN3CCN(C/C=C/c4ccccc4)CC3)cc(=O)oc2c1	hERG WT inh -101, KCNH2 3.1 inh -87
Cc1ccc2oc(C(=O)N3CCCCCC3)c(C)c2c1	EPAC2 antag 56.2µM
CCOC(=O)C1=C(O)/C(=C/c2cn(CC(=O)N3CCCC3)c3ccccc23)SC1=Nc1ccccc1	hERG WT inh -102
CCN1CCc2nc3ccccc3c(C(=O)Nc3ccc(NC(C)=O)cc3)c2C1	none
COc1ccc(NC(=O)CCN2CCN(C/C=C/c3ccccc3)CC2)cc1	KCNH2 3.1 inh -105
CC(=O)[C@]1(O)Cc2c(O)c3c(c(O)c2[C@@H](O[C@H]2C[C@H](N)[C@H](O)[C@H](C)O2)C1)C(=O)c1ccccc1C3=O	EPAC2 agonist 112µM, EPAC1 ag 100µM
Cc1ccc(C(=O)N/C(=C\c2ccc([N+](=O)[O-])cc2)C(=O)NCCc2ccccc2)cc1	KCNH2 3.1 inh -96
COc1ccc(NC(=O)c2sc3ncnc(N4CCN(c5ccccn5)CC4)c3c2C)cc1Cl	hERG WT inh -118, KCNH2 3.1 inh -114
CC[C@@H]1CC=C[C@H]2[C@H]1C(=O)N(Cc1ccccc1)[C@H]2c1ccoc1	none
CC(=O)c1cccc(CN2CCC(n3nccc3NC(=O)c3ccc4c(c3)OCO4)CC2)c1	none
O=C(CCN1CCN(c2ccccc2)CC1)Nc1ccc(Cl)cc1	none
O=C(CC1CCCC1)N1CCCC(Nc2cccc(F)c2)C1 (stereo not given)	none
COc1ccccc1CNC(=O)Cn1nnnc1CN(C)C(C)C	none
COc1cccc(-c2nc(CS(=O)(=O)CC(=O)Nc3c(C)cccc3C)c(C)o2)c1	KCNH2 3.1 inh -104
NC(=S)NNc1ccnc2cc(Cl)ccc12	none
CN(C)CCN(C(=O)/C=C/c1cccs1)c1nc2ccc(F)cc2s1	KCNH2 3.1 inh inconclusive
COC(=O)C(Cc1ccccc1)NCC(=O)Nc1cccc(Cl)c1C (stereo not given)	none
CCCCCn1c(N2CCN(Cc3ccccc3)CC2)nc2c1c(=O)[nH]c(=O)n2C	hERG WT inh inconclusive, KCNH2 3.1 inh -74.9
CC(C)(C)c1ccc(NC(=O)Nc2ccc(OCC(=O)N3CCOCC3)cc2)cc1	none
Cc1nn(CC(=O)OCCOc2ccc(Br)cc2)c(C)c1[N+](=O)[O-]	KCNH2 3.1 inh -73
NCCNc1ccc(C(=O)N2c3ccccc3Sc3ccccc32)cc1[N+](=O)[O-]	KCNH2 3.1 inh -175
C=CCOc1ccc(C2NC(=O)c3ccccc3O2)cc1OCC (stereo not given)	none
Cc1cccc(OCc2nnc(SCC(=O)O)n2-c2ccccc2)c1	none
COC(=O)c1ccc(C(=O)N2CCCC(C)(C(=O)NS(=O)(=O)C3CC3)C2)cc1 (stereo not given)	none (no result: hERG WT inh, KCNH2 3.1 inh)
COc1ccc(N/C=C2\CCc3ccccc3C2=O)cc1	EPAC2 agonist 100µM, EPAC1 ag inconclusive
CC1CCN(S(=O)(=O)c2ccc3c(c2)N(CC(=O)NCCN2C(C)CCCC2C)C(=O)CS3)CC1 (stereo not given)	hERG WT inh -76
CCOC(=O)CSc1nnc(CSc2nc3sc4c(c3c(=O)[nH]2)CCCC4)n1-c1ccccc1	none
COC(=O)C1=NN(c2ccc(C)cc2)C2(S1)SC(C(C)=O)=C(C)N2c1ccccc1 (stereo not given)	EPAC2 antag 3.16µM
CCOC(=O)N1CCc2c(sc(NC(=O)CN3CCOCC3)c2C(=O)Nc2ccccc2)C1	none
CCCCCc1cccnc1	none
CCC(C)Sc1ccc([C@@H]2[C@H]3C(=O)N(CC)C(=O)[C@H]3[C@]3(C(=O)OC)CCCN23)cc1OC (stereo not given in full)	none
CCOC(=O)C1CCCN(Cc2nc(N)nc(Nc3ccc(Cl)cc3)n2)C1 (stereo not given)	KCNH2 3.1 inh inconclusive
CCn1ncc([N+](=O)[O-])c1C(=O)Nc1c(C)nn(Cc2ccc(F)cc2)c1C	none
CCOC(=O)c1c(C)[nH]c(C(=O)N/N=C/c2cc([N+](=O)[O-])ccc2O)c1C	KCNH2 3.1 inh -70
CCC(C(=O)Nc1ccccc1N1CCCC1)c1ccccc1 (stereo not given)	none
Cc1cccc(CS(=O)(=O)Cc2ccc(C(=O)NCCc3ccccc3)o2)c1	none
CCN1CCN(C(CNS(=O)(=O)c2cccs2)c2cccnc2)CC1 (stereo not given)	KCNH2 3.1 inh -462
Cc1nn(CC(=O)NCc2ccc(OC(C)C)cc2)c(=O)c2cc(-c3ccccc3)nn12	none
CCOc1ccc(NC(=O)CN2CCN(CC(=O)Nc3ccc(F)c(F)c3)CC2)cc1	hERG WT inh -117.3, KCNH2 3.1 inh -92.9
O=C(N/N=C/c1ccccc1O)c1cccc(C(F)(F)F)c1	EPAC1 antag 7.9µM
COc1ccc(CCNC(=O)CSCc2ccc([N+](=O)[O-])cc2)cc1OC	hERG WT inh -129, KCNH2 3.1 inh -206
